Screening results deposited in PubChem BioAssay by Broad Institute.
The sample as a whole holds a higher share of hits than the screen did.
ID4 binder: binders of human ID4 protein; calls only; P47928; AID 624137; actives 1.2% (n = 31,000); small molecule microarray, Flag-ID4 binding, fluorescence F/B; call rule not given here;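 further: a binder raises fluorescence above local background on the spot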
Target sequence (P47928 whole entry, looked up): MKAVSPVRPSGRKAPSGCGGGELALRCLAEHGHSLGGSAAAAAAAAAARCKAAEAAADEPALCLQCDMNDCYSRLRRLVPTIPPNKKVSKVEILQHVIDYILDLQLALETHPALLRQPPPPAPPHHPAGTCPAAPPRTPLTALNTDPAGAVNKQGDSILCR
STK33 inh: inhibitors of human STK33 kinase | Q9BYT3 | ADP-Glo luminescence, MBP substrate | inhibition, % at 12.5 µM | actives 0.44% (n = 27,000); in the data active means inhibition above about 20%
Target sequence (Q9BYT3 whole entry, looked up): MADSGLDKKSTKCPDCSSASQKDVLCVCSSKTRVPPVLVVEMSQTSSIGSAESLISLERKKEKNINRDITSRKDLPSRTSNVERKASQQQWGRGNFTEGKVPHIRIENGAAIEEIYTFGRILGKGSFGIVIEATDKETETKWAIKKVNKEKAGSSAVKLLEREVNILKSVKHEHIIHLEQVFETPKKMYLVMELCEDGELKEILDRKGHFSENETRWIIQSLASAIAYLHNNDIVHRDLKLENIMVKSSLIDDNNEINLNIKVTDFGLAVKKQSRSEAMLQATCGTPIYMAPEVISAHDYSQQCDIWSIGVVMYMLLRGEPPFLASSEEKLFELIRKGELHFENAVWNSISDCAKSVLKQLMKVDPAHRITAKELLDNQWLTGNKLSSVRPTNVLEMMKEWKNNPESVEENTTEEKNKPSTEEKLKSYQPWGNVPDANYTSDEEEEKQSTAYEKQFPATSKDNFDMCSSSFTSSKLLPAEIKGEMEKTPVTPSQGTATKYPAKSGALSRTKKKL
NOMO-1 viab: STK33 inhibitor candidate reducing NOMO-1 cell viability; NOMO-1 AML viability, CellTiter-Glo luminescence, 72 h; inhibition, % (concentration not given with the values); actives 7.5% (n = 37,000); AID 2330; in the data active means inhibition above about 80%
p53 PUMA act: restores mutant p53 pathway signaling in SW480 cells; SW480 PUMA-promoter luciferase, p53 mutant reactivation; activation, % at 9.98 µM; actives 1.5% (n = 28,000); in the data active means activation above about 52%
Each line names hits and unclear results; the compound was inactive in the other large screens.

COc1ccc(CN(C)C[C@@H]2Oc3ccc(NC(=O)Cc4cn(C)c5ccccc45)cc3C(=O)N([C@@H](C)CO)C[C@@H]2C)cc1	ID4 binder active
COc1ccc(NC(=O)CSc2ncnc3sc(-c4ccccc4)cc23)cc1Cl	none
C[C@@H]1CN([C@@H](C)CO)C(=O)c2cc(NC(=O)Nc3ccccc3)ccc2O[C@H]1CN(C)S(=O)(=O)c1cccs1	none (no result: ID4 binder, STK33 inh, p53 PUMA act)
CCCCn1c(NCc2ccc(OC)cc2O)nc2ccccc21	none
COc1ccc(NC(=O)COc2ccccc2Cl)c([N+](=O)[O-])c1	p53 PUMA act 84.3
C[C@H](CO)N1C[C@H](C)[C@H](CN(C)Cc2ccncc2)Oc2ccc(NC(=O)Nc3ccc(C(F)(F)F)cc3)cc2C1=O	NOMO-1 viab 86 (no result: ID4 binder, STK33 inh, p53 PUMA act)
CNC[C@H]1Oc2ncc(C#CC3CCCC3)cc2C(=O)N([C@H](C)CO)C[C@H]1C	none (no result: STK33 inh, NOMO-1 viab, p53 PUMA act)
C[C@H](CO)N1C[C@H](C)[C@H](CN(C)Cc2ccc3c(c2)OCO3)Oc2ccc(NC(=O)Nc3ccc4c(c3)OCO4)cc2C1=O	NOMO-1 viab 93 (no result: ID4 binder, STK33 inh, p53 PUMA act)
Cc1ccc(OCCCn2c(CO)nc3ccccc32)cc1	p53 PUMA act 63
Cc1cc(C)c(C#N)c(SCC(O)CS(=O)(=O)c2ccc(C(C)(C)C)cc2)n1 (stereo unspecified)	none
COc1cc(/C(C)=C/C(C)CCCC(=O)O)oc(=O)c1C (stereo unspecified)	none (no result: ID4 binder)
O=C(CCN1CCCCC1)Nc1ccc(Cl)cc1	none (no result: ID4 binder, STK33 inh, p53 PUMA act)
Cc1ccc(S(=O)(=O)Nc2ccc3c(c2)C(=O)N([C@H](C)CO)C[C@H](C)[C@@H](CN(C)Cc2ccc(Cl)c(Cl)c2)OCCCC[C@@H](C)O3)cc1	none (no result: ID4 binder)
C[C@@H]1CCCCO[C@@H](CN(C)S(=O)(=O)c2ccc(Cl)cc2)[C@@H](C)CN([C@H](C)CO)C(=O)c2cc(NC(=O)c3ccccc3)ccc2O1	NOMO-1 viab 88 (no result: ID4 binder, p53 PUMA act)
Cc1nn2c(-c3cccc(NC(=O)CSc4nc5ccccc5o4)c3)nnc2c2ccccc12	p53 PUMA act 74
C[C@H](CO)N1C[C@H](C)[C@H](CN(C)Cc2ccc(Oc3ccccc3)cc2)Oc2c(NC(=O)c3ccc(-c4nccs4)cc3)cccc2C1=O	NOMO-1 viab 112.4 (no result: ID4 binder, STK33 inh, p53 PUMA act)
CS/C(NCC1CC1)=C(/C#N)C(=O)c1ccc(Cl)cc1	NOMO-1 viab 111 (no result: ID4 binder, STK33 inh, p53 PUMA act)
C[C@@H]1CN([C@H](C)CO)C(=O)c2cccc(NS(=O)(=O)c3cn(C)cn3)c2O[C@@H]1CN(C)CC1CCCCC1	none (no result: ID4 binder, STK33 inh, p53 PUMA act)
C[C@H](CO)N1C[C@H](C)[C@H](CN(C)Cc2ccc(Cl)c(Cl)c2)Oc2ccc(NC(=O)Nc3ccc(C(F)(F)F)cc3)cc2C1=O	NOMO-1 viab 125 (no result: ID4 binder, STK33 inh, p53 PUMA act)
C[C@@H]1CN([C@H](C)CO)C(=O)c2cc(NC(=O)CCC(F)(F)F)ccc2O[C@@H]1CN(C)Cc1ccc(C(=O)Nc2ccccc2N)cc1	NOMO-1 viab 104 (no result: ID4 binder, STK33 inh, p53 PUMA act)
OC(CN1CCNCC1)Cn1c2ccc(Br)cc2c2cc(Br)ccc21 (stereo unspecified)	NOMO-1 viab 121 (no result: p53 PUMA act)
C[C@H](NC(=O)C[C@@H]1CC[C@@H](NC(=O)C2CC2)[C@@H](CO)O1)c1ccccc1	none (no result: STK33 inh, NOMO-1 viab, p53 PUMA act)
O=C(CNS(=O)(=O)c1cc(Cl)ccc1Cl)Nc1ccc(Cl)cc1	none
C[C@@H]1CN([C@H](C)CO)C(=O)c2cc(NC(=O)Cc3cn(C)c4ccccc34)ccc2O[C@@H]1CN(C)Cc1ccc(Oc2ccccc2)cc1	NOMO-1 viab 108 (no result: ID4 binder, STK33 inh, p53 PUMA act)
Cc1ccc(NC(=O)COc2cc(C)c(Br)c(C)c2)c([N+](=O)[O-])c1	none
C[C@@H]1CCCCO[C@@H](CN(C)S(=O)(=O)c2cccs2)[C@H](C)CN([C@@H](C)CO)C(=O)c2cc(NS(C)(=O)=O)ccc2O1	none (no result: STK33 inh, NOMO-1 viab)
Cc1nc2ccccc2n1CC(O)COc1ccccc1Cl (stereo unspecified)	none
C/C=C(/C)C(=O)OC(COc1c2ccoc2c(OC)c2oc(=O)ccc12)C(C)(C)O (stereo unspecified)	none
C[C@@H]1CN([C@@H](C)CO)C(=O)c2cccc(NC(=O)Nc3ccc(C(F)(F)F)cc3)c2O[C@@H]1CN(C)C(=O)Nc1cccc2ccccc12	none (no result: ID4 binder, STK33 inh, p53 PUMA act)
NCCOc1ccc(Cl)cc1	NOMO-1 viab 111.0 (no result: ID4 binder, p53 PUMA act)
COC(=O)COc1ccc(NC(=O)c2ccc(OC)c([N+](=O)[O-])c2)cc1	NOMO-1 viab 120.9
C[C@H]1CN([C@@H](C)CO)C(=O)c2cc(NC(=O)Nc3ccc(C(F)(F)F)cc3)ccc2O[C@H]1CN(C)Cc1ccc(C(=O)O)cc1	none (no result: ID4 binder, p53 PUMA act)
C[C@H](CO)N1C[C@H](C)[C@H](CN(C)Cc2ccc(Oc3ccccc3)cc2)Oc2ccc(NC(=O)Nc3ccc(F)cc3)cc2C1=O	none (no result: ID4 binder, STK33 inh, p53 PUMA act)
Cc1ccc(N2CC(C(=O)Nc3ccc(S(=O)(=O)NCC4CCCO4)cc3)CC2=O)cc1 (stereo unspecified)	ID4 binder active
COC(=O)c1ccc(Cl)c(NC(=O)CSc2nc(-c3ccccc3)cc(C(F)(F)F)n2)c1	NOMO-1 viab 113
C[C@H](CO)N1C[C@H](C)[C@H](CN(C)Cc2ccc(Oc3ccccc3)cc2)Oc2ccc(NC(=O)CCC(F)(F)F)cc2CC1=O	none (no result: ID4 binder, p53 PUMA act)
CC(=O)C(C#N)C(=O)Nc1cc(Br)ccc1Br (stereo unspecified)	STK33 inh 22
COc1ccc(S(=O)(=O)Nc2cccc3c2O[C@H](CN(C)C(=O)NC2CCCCC2)[C@@H](C)CN([C@@H](C)CO)C3=O)cc1	none (no result: ID4 binder, STK33 inh, p53 PUMA act)
C[C@@H]1CN([C@H](C)CO)C(=O)c2cc(NC(=O)CCC(F)(F)F)ccc2O[C@@H]1CN(C)C(=O)Nc1ccc(C(F)(F)F)cc1	none (no result: ID4 binder, STK33 inh, p53 PUMA act)
CC(=O)C1C(=O)[C@@H]2[C@H]3c4c[nH]c5cccc(c45)C[C@H]3C(C)(C)N2C1=O (stereo partly specified)	NOMO-1 viab 131 (no result: ID4 binder)
Nc1ncnc2c1ncn2C1CCC(CO)O1 (stereo unspecified)	none
C[C@@H]1CN([C@@H](C)CO)C(=O)Cc2cc(NS(=O)(=O)c3ccccc3)ccc2O[C@@H]1CN(C)Cc1ccc(Cl)c(Cl)c1	none (no result: ID4 binder, p53 PUMA act)
Cc1ccccc1NC(=O)CSc1nc(-c2ccc(Cl)cc2)cc(C(F)(F)F)n1	NOMO-1 viab 95
C[C@@H]1CN([C@H](C)CO)C(=O)CCCn2nncc2CO[C@H]1CN(C)C(=O)CCCN(C)C	none (no result: ID4 binder, NOMO-1 viab, p53 PUMA act)
COc1ccccc1NC(=O)CSc1nc(C)cc(-c2ccccc2)n1	none
Cc1ccc(S(=O)(=O)Nc2ccc3c(c2)CC(=O)N([C@H](C)CO)C[C@@H](C)[C@@H](CN(C)S(=O)(=O)c2ccc(Cl)cc2)O3)cc1	none (no result: ID4 binder, p53 PUMA act)
